From PubChem
PP5 inh – inhibitors of human protein phosphatase 5 (PP5) | P53041 | inhibition, % at 6.7 µM | 0.18% of 320,000 active | purified PP5c, OMFP substrate fluorescence;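 active = inhibition above the campaign's mean inhibition across all tested compounds plus 3 SD, cut at about 9.5% in these data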;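 also: 0% = DMSO only and 100% = 100 µM cantharidin control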
Rpn11 inh – Rpn11 (human) deubiquitinase inhibition; human 26S proteasome, Ub4-pepOG fluorescence polarization; 20S core pre-blocked with epoxomicin; inhibition, % at 20 µM; 0.59% of 360,000 active; AID 588493;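 active = inhibition at 20 µM, scaled to each plate's controls, above about 33%, limit read from the data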
Target sequence (O00487 whole entry, looked up): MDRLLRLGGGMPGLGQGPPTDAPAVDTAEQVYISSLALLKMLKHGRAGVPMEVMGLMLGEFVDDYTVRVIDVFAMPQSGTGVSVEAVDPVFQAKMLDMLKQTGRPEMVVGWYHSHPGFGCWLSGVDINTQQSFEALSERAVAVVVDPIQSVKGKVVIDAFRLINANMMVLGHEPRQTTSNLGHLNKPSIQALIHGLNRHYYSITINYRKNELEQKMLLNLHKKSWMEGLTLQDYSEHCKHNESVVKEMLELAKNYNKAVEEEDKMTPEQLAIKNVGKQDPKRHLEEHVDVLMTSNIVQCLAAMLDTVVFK
PREPL inhibitor – inhibitors of human prolyl oligopeptidase-like enzyme PREPL; 0.68% of 320,000 active; inhibition, % at 5.96 µM; Q4J6C6; recombinant PREPL, fluorescence polarization activity-based probe; in the data active = inhibition above about 43%;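 also: 0% = enzyme with DMSO and 100% = wells lacking enzyme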
NadD block – inhibitors of Staphylococcus aureus NadD; 0.78% of 360,000 active; inhibition, % at 20 µM; purified NadD enzyme, colorimetric absorbance read-out; in the data active = inhibition above about 26%
PP1 counter – PP1-alpha (human) inhibition in PP5 counter-screen; P62136; purified PP1alpha, OMFP fluorescence; inhibition, % at 6.7 µM; 0.9% of 320,000 active; AID 2235;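 active = inhibition above the mean inhibition of all tested compounds plus 3 SD, computed separately for each screening campaign, cut at about 15% in these data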
Target sequence (P62136 whole entry, looked up): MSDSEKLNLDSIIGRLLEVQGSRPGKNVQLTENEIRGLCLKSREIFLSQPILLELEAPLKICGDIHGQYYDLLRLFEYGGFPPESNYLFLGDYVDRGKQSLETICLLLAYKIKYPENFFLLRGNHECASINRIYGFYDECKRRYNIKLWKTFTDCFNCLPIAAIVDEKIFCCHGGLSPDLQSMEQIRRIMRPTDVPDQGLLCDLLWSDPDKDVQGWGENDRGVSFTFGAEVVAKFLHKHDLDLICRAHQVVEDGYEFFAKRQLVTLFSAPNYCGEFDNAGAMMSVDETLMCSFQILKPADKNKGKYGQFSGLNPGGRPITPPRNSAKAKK
Rpn11 confirm – Rpn11 inhibition confirmation, single concentration. inhibition, % at 20 µM. 29% of 1,900 active. purified human 26S proteasome, Ub4-pepOG fluorescence polarization; proteasome pretreated with epoxomicin. shares compounds with Rpn11 inh
MMP-2 inh – MMP-2 (human) inhibition counter-screen. shares compounds with Rpn11 inh. recombinant MMP-2, FRET peptide cleavage fluorescence. inhibition, % at 20 µM. 4% of 1,900 active;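 also: human MMP-2 activated beforehand with APMA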
Thrombin inh – blocks bovine thrombin, flagging nonselective RPN11 hits. 13% of 1,900 active. shares compounds with Rpn11 inh. AID 602333. inhibition, % at 20 µM. bovine thrombin cleavage of Ub4-pepOG, fluorescence polarization;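 active = mean inhibition at least 40% at 20 µM, or signal 3 deviations below plate average, so some actives read negative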;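 also: plate controls were thrombin with DMSO for no effect and buffer wells lacking thrombin for full effect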
The depositor's hits bear a star; . = not tested or not shown; + = active, no number. In the library only some 2.4% were active in any assay of this set; here they are far more common. Rule as the data show it, unless noted: active = inhibition above about 40%; inactive = the rest.

SMILES | PP5 inh | Rpn11 inh | PREPL inhibitor | NadD block | PP1 counter | Rpn11 confirm | MMP-2 inh | Thrombin inh
COc1ccc(C2=Nn3c(nnc3-c3ccccc3)SC2)cc1OC | 4 | 2 | 2 | 1 | -1 | . | . | .
CC1CC(C)CN(C(C(=O)NC2CCCCC2)c2cc3ccccc3o2)C1 (stereo not drawn) | . | -3 | . | 0 | . | . | . | .
CCN(CC(=O)Nc1c(F)cccc1F)C(=O)CCNS(=O)(=O)c1ccccc1C(F)(F)F | -1 | -7 | -1 | -2 | -3 | . | . | .
CS(=O)(=O)N(CC(=O)Nc1ccc2c(c1)OCO2)c1ccccc1 | 4 | -4 | -11 | 7 | -2 | . | . | .
Cc1ccccc1NC(=O)Cn1nnc(S(=O)(=O)c2ccc(C(C)(C)C)cc2)c1N | 1 | 55* | -9 | 13 | 3 | 31 | -17 | -6
O=C(CSc1nnc(-c2ccc(F)cc2)c2ccccc12)Nc1ccccc1 | 5 | 2 | -10 | 6 | 15 | . | . | .
COc1cccc(-c2csc(N3CCN(C(=S)Nc4cccc(Cl)c4)CC3)n2)c1 | 3 | 35* | 14 | 15 | 3 | 18 | 39 | 10
O=C(c1cccs1)c1coc2ccc(O)c(CN3CCOCC3)c12 | 1 | 13 | 42 | 2 | -7 | . | . | .
COc1cc(/C=C(/C#N)c2nc3ccccc3[nH]2)ccc1OCC(=O)Nc1ccccc1C | -1 | -6 | 14 | 13 | 6 | . | . | .
CCOc1ccc(C2C(C(=O)c3ccc(C)o3)=C(O)C(=O)N2c2nc(C)c(C(=O)OC)s2)cc1 (stereo not drawn) | 3 | 42* | -15 | 13 | 17* | -17 | -56 | -7
O=c1[nH]c(-c2ccc3c(c2)OCO3)nc2c1sc(=S)n2-c1ccccc1 | 0 | 63* | -3 | 0 | -3 | 38 | -15 | 23
N/C(=N\c1nc2c(c(=O)[nH]1)CCC2)Nc1cccc2ccccc12 | 2 | 36* | 17 | 6 | 6 | 47* | -6 | 6
O=C(CCOc1ccccc1)Nc1ccccc1[N+](=O)[O-] | 1 | 34* | -2 | -2 | 2 | -14 | 14 | -13
CC(=O)CSc1nsc(SCC(C)=O)c1C#N | 2 | 46* | 7 | 14 | -5 | 16 | 50* | 15
Cc1cc(/C=C2\C(=N)N3C(SCc4ccccc4)=NSC3=NC2=O)c(C)n1Cc1ccccc1 | 2 | 44* | 10 | 31* | 0 | -1 | -28 | -36
CCOC(=O)c1c(NC(=O)c2cc(-c3ccc(O)cc3)on2)sc(C(C)=O)c1C | 2 | 171* | 7 | 7 | -3 | -14 | -32 | -6
CN(c1ccccc1)S(=O)(=O)c1ccc(C(=O)NCc2ccccn2)cc1 | -2 | -4 | 3 | -6 | -1 | . | . | .
COc1ccc(/C=C2\SC(=S)N(CCCC(=O)Nc3ccccc3C(=O)O)C2=O)cc1OC | 3 | 48* | -3 | 8 | 2 | 88* | -30 | 81*
Cc1ccc(Oc2cc([N+](=O)[O-])cc3c2C(=O)Nc2ccccc2O3)cc1 | 1 | 49* | 17 | 19 | 6 | 51* | -18 | 63*
CC(C)(C)c1ccc(C(=O)NCCC(=O)Nc2cc(Cl)ccc2N2CCOCC2)cc1 | 4 | 6 | 11 | -1 | 1 | . | . | .
CC1CCCN(C(=O)c2ccc(NS(=O)(=O)c3cccc([N+](=O)[O-])c3)cc2)C1 (stereo not drawn) | 0 | -1 | -5 | -1 | -7 | . | . | .
Cn1c(=O)oc2cc(S(=O)(=O)Nc3cccc4c3CCCC4)ccc21 | 1 | 42* | -13 | 0 | 1 | 38 | 20 | 24
COc1cccc(-n2c(SCC(N)=O)nc3ccccc3c2=O)c1 | 1 | 66* | 2 | -7 | -5 | 56* | -4 | 19
COc1ccc(-c2cc(C(=O)Nc3nc4c(C)cccc4s3)c3ccccc3n2)cc1OC | 2 | 8 | 10 | 13 | 0 | . | . | .
Cc1cc(C(=O)N2CCN(c3ccc([N+](=O)[O-])cc3)CC2)c(C)o1 | 1 | 5 | 27 | 1 | -1 | . | . | .
SMILES | PP5 inh | Rpn11 inh | PREPL inhibitor | NadD block | PP1 counter | Rpn11 confirm | MMP-2 inh | Thrombin inh
O=C(Nc1nc(-c2ccc(Cl)s2)cs1)c1ccco1 | 2 | 8 | -1 | -11 | 2 | . | . | .
O=C(Nc1cccc(S(=O)(=O)NCc2ccco2)c1)c1cc(-c2ccc(F)cc2)nc2ccccc12 | 8 | -5 | -2 | 13 | 8 | . | . | .
Cc1cc(C2=NNC(=NC3CC3)SC2)c(C)n1-c1ccccc1F | 2 | 19 | 7 | 3 | 14 | . | . | .
O=c1[nH]c2ccccc2nc1NCCN1CCOCC1 | -2 | 43* | 2 | -3 | 0 | -13 | -17 | -4
COc1cc(/C=C/c2[nH]c(=O)[nH]c(=O)c2[N+](=O)[O-])ccc1OCCC(C)C | -1 | 56* | -4 | 2 | 0 | 28 | -20 | -20
c1ccc(CN2CCCC3(CCCN(Cc4nc(COc5ccccc5)no4)C3)C2)cc1 (stereo not drawn) | -2 | -2 | 2 | -7 | -4 | . | . | .
CN(C(=S)NC(=O)C1CC1)c1ccc(O)cc1 | 2 | 5 | 10 | 0 | 2 | . | . | .
O=S(=O)(Nc1ccc(-c2csc(-c3ccccc3)n2)cc1)c1ccc(F)cc1 | 6 | 6 | -15 | 3 | 3 | . | . | .
Cc1ccc(S(=O)(=O)N2CCN(Cc3cccc(F)c3)CC2)cc1 | 4 | 1 | -10 | -9 | -3 | . | . | .
O=C(Nc1ccc(-c2nc3ccccc3s2)c(O)c1)C1=COCCO1 | -1 | 48* | 10 | 6 | -2 | 43* | 38 | -20
CCN(CC)c1ccc(C(NC(=O)C(C)C)c2ccc3cccnc3c2O)cc1 (stereo not drawn) | . | 21 | . | 17 | . | . | . | .
CC(C)c1ccc(-n2nnnc2SCc2nc(N)nc(N)n2)cc1 | . | 8 | . | 0 | . | . | . | .
COCCNC(=S)N(C)[C@H]1C[C@H]2c3cc(Oc4ccccc4C)ccc3CCN2C(=O)[C@H]1[C@H](C)O | . | 4 | . | -3 | . | . | . | .
CCOC(=O)NC(=O)/C(C#N)=C/c1ccc(N(C)C)cc1 | -1 | 126* | -2 | 0 | -1 | 117* | -28 | 98*
O=C(OCc1ccccc1)N1CCN(C(c2ccnc3ccccc23)c2nnnn2-c2ccc3c(c2)OCCO3)CC1 (stereo not drawn) | . | . | . | 9 | . | . | . | .
COc1cccc(C(=O)CN2C(=O)C(C)(C)Oc3ccc(C(=O)N4CCCCCC4)cc32)c1 | -4 | 163* | 16 | 1 | -4 | -4 | -42 | -14
CC1=C(C(=O)c2ccccc2)C(c2ccc(O)cc2)NC(=S)N1 (stereo not drawn) | 0 | 3 | 0 | -5 | -1 | . | . | .
Cc1nc(/N=C(\N)NC(=O)c2ccccc2)nc2ccccc12 | 1 | 3 | -10 | 3 | 2 | . | . | .
COC(=O)c1ccc(C(=O)O)nc1 | 0 | -4 | 6 | 4 | -2 | . | . | .
Cc1nn(-c2ccccc2)c2c1C(c1ccccc1)C(C#N)=C(N)O2 (stereo not drawn) | 1 | 3 | -2 | 6 | 1 | . | . | .
